Shown are actives, neighbours in structure and some others; about 7.9% of the full set was active somewhere.
Lassa entry inh: inhibitors of Lassa virus binding or cell entry; Lassa virus pseudotype entry inhibition, cell reporter; Potency, µM (doses to about 37.9 µM), inactives show at the top dose activity change, negative = inhibition, hits mostly inhibitors; 300,000 compounds, 1.2% hits; AID 540256; calls by dose curve; tested in HEK293 cells; note: potency is the fitted concentration of half-maximal effect; nearly all actives have a fitted effect of over 50% in size
HCV inhibitor: HCV inhibition; Huh7.5.1 HCVcc-Cre infection, luciferase reporter, 44 h; Potency, µM (series often up to 41.8 µM), inactives show at the top dose activity change, negative = inhibition, usual class: inhibitors; 340,000 compounds, 3.4% hits; AID 651820; active = well fitted inhibition curve with a large enough effect; inconclusive = small, poorly fitted or top-dose-only effect, or another doubt; inactive = no such curve, though single readings can be large or run the other way; note: potency is the fitted concentration of half-maximal effect
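Infectious HCV cell culture screen: compound-treated cells (1,000/well, pre-plated 4 h) are infected with HCVcc-Cre at roughly 0.5 moi and grown 44 h. Infection is quantified by luciferase signal after 15 min substrate incubation at room temperature.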
HCMV antiviral: blocks human cytomegalovirus replication; HFF cells, HCMV-luciferase reporter, 72 h; stronger effect = lower value; activity change, negative = inhibition, % at 57.5 µM; 410,000 compounds, 4.5% hits; AID 1259415; in the data active = activity change below about -60%; inconclusive = no clear call, values can overlap the other calls; inactive = above about -39%
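Luciferase read-out from HCMV-luciferase-infected HFFs (MOI 1 PFU/cell) 72 h post infection at 37C; compounds added after 16 h cell attachment; activity normalized between buffer-only basal and Salinomycin (10uM) inhibitor controls.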
Marburg entry inh: blocks Marburg virus binding to or entry into cells; Marburg virus pseudotyped entry inhibition, cell reporter; Potency, µM (doses to about 37.8 µM), inactives show at the top dose activity change, negative = inhibition, hits mostly inhibitors; 300,000 compounds, 1.8% hits; AID 540276; calls by dose curve; tested in HEK293 cells; note: potency is the fitted concentration of half-maximal effect
FMDV antiviral: antivirals against foot and mouth disease virus. FMDV antiviral cell-based qHTS. Potency, µM (doses to about 57.9 µM), inactives show at the highest dose activity change, negative = inhibition, hits mostly inhibitors. 410,000 compounds, 1.2% hits; calls by dose curve; tested in HEK293T cells; note: read-out not given here; potency is the fitted concentration of half-maximal effect; nearly all actives have a fitted effect of over 45% in size
* hit, by the source's call; ? = inconclusive; . = not tested or not shown; [ ] = another dose, or the depositor's remark. % is set by controls: 0 for no effect and ±100 for the full control effect.

SMILES	Lassa entry inh	HCV inhibitor	HCMV antiviral	Marburg entry inh	FMDV antiviral
CCc1cc2c(nc1CC)CCN(CCC(C)=NO[C@@H](C)c1cn([C@H](CO)Cc3ccccc3)nn1)C2	.	.	.	-27.1%[14.2 µM]	.
Cc1no[n+]([O-])c1COc1ccccc1/C=N/n1nnnc1N	?	?	-75.2*	?	-19.1%
Cc1cc(C)c2nc(NCCCNC(=S)NCCCN(C)C)c(C#N)cc2c1	.	11.2µM*	-6.5	.	?
COc1ccc(OCc2cc(C(=O)N(C)C3CCOCC3)no2)c2ccccc12	.	-3.8%	114.0	.	16.3%
CC(=O)c1ccc(N2CCN(C(=O)CCC(=O)Nc3ccc4nc(N5CCN(C)CC5)cc(C)c4c3)CC2)cc1	11.1%[46.1 µM]	8.91µM*	1.3	?	1.1%
CC(C)c1ccc(NC(=O)Nc2nc(C(N)C3CCCCC3)cs2)cc1 (stereo not drawn)	.	.	-100.5*	.	?
CCC(=O)N1CCc2cc(Br)cc(S(=O)(=O)CCC(=O)NCCc3cccc(C)c3)c21	10.0%[46.1 µM]	.	17.7	.	-1.4%
COc1ccc(S(=O)(=O)N2CCOC2CNC(=O)C(=O)NCCc2c[nH]c3ccccc23)cc1C (stereo not drawn)	?	11.2µM*	27.4	?	?
CCCCN1CC[C@H]2C=CC[C@@H](C(=O)N3CCOCC3)[C@H]2C1=O	.	0.562µM*	-25.0	.	-5.3%
O=C1CCCC2[C@@H]3CCC[N@+]4([O-])CCC[C@H](CN12)C34 (stereo partly drawn)	.	.	.	.	0.0%
COc1ccccc1/C=C/C=N/NC(=O)c1ccc(=O)n(C)c1	-6.7%	5.7%	3.5	6.3%	1.8%
CCCC(=O)NC(c1ccc2c(c1)OCO2)c1cc(Cl)c2cccnc2c1O (stereo not drawn)	?	1.12µM*	.	?	-25.1%
O=C(c1ccc2c(=O)n(Cc3ccc4c(c3)OCO4)c(=S)[nH]c2c1)N1CCCCC1	-6.1%	9.0%	-33.1	2.8%	10.1%
CCCCC(=O)NC1CC(=O)N(c2ccc3c(c2)OCCO3)C1 (stereo not drawn)	5.2%[46.1 µM]	.	8.4	.	-1.4%
COc1ccc(Nc2cc(C(=O)NCCCN(C)Cc3ccccc3)c3ccccc3n2)c(OC)c1	?	.	-25.8	.	-15.9%
Cc1cc(C(=O)CSc2ccc(Cl)cc2)cc(C)c1OC(=S)N(C)C	-7.8%	10µM*	-18.4	?	13.9%
COc1cccc(-c2nc(C(=O)NCC3CCCO3)cc3c2[nH]c2ccccc23)c1 (stereo not drawn)	.	11.2µM*	-18.0	.	?
CC(=O)CCC(=O)N1CCC(n2c(C3CCCO3)nc3cc(C(F)(F)F)ccc32)CC1 (stereo not drawn)	.	.	.	.	-8.6%
Cc1cc(NS(=O)(=O)c2ccc(NC(=O)c3ccc([N+](=O)[O-])cc3)cc2)nc(C)n1	.	.	10.6	.	17.9%
O=C(Nc1nc(-c2ccccc2)cs1)c1ccccc1NS(=O)(=O)c1ccc(F)cc1	3.66µM*	?	-100.2*	?	?
Cc1cccc2sc(N(CCCN(C)C)C(=O)CCc3ccccc3)nc12	?	10µM*	-71.6*	?	-12.3%
Cc1cccc(NC(=O)c2ccc(S(=O)(=O)N3CCC(C)CC3)cc2)n1	2.0%	?	-76.6*	?	31.6µM*
CCOc1ccc(CCNc2cc(C)nc3ncnn23)cc1OCC	6.0%	?	-26.2	-16.8%	?
CC(NC(=O)c1ccc(F)cc1)C(c1cccs1)N1CCN(C)CC1 (stereo not drawn)	-24.6%[14.3 µM]	-13.0%	29.1	-2.2%	16.0%
O=C(Nc1cccc(S(=O)(=O)N2CCOCC2)c1)c1ccc2c(=O)n3c(nc2c1)CCCCC3	?	7.08µM*	-84.0*	?	?
SMILES	Lassa entry inh	HCV inhibitor	HCMV antiviral	Marburg entry inh	FMDV antiviral
CCc1nnc(NC(=O)CCC(=O)NC2CCCc3ccccc32)s1 (stereo not drawn)	11.0%	16.1%	7.8	1.6%	-2.6%
O=C(/C=C/c1ccc(Cl)cc1)NCc1cccs1	5.8µM*	-5.6%	-9.8	-3.5%	4.3%
COC(=O)N/N=C\c1cc(Br)ccc1OCc1ccccc1	?	10µM*	-11.7	-6.9%	-27.0%
O=C(N/N=C/c1cccnc1)c1cc(-c2ccccc2)nc2ccccc12	-20.4%[46.1 µM]	-7.1%	1.7	3.98µM*	-10.2%
OCCOc1cccc(CN2CCC(CO)(CCOc3ccccc3)CC2)c1	.	-5.0%	20.4	.	-13.3%
Cc1ccc(-n2nnnc2SC(C)C(=O)Nc2ccccc2-c2ccccc2)cc1 (stereo not drawn)	-10.6%	7.6%	-61.1*	-18.4%[46.1 µM]	-22.7%
Cc1cc(C(=O)CN2C(=O)C(=O)N(Cc3ccccc3)C2=O)c(C)n1Cc1ccccc1	-2.6%	-24.9%	15.8	-3.7%	-6.5%
Cc1ccc(C2(c3noc(CN(C)CC4CCCCO4)n3)CCCC2)cc1 (stereo not drawn)	.	?	-5.6	.	-23.6%
COc1ccc(CCNC(=O)CCN2C(=O)COc3ccc(C)cc32)cc1OC	?	2.82µM*	-8.4	-1.2%	-10.7%
Cc1nc2ccc(NS(=O)(=O)c3cccc([N+](=O)[O-])c3)cc2s1	-1.2%[46.1 µM]	11.2µM*	?	?	-8.1%
COc1ccccc1N1CCN(C(=O)C2CCCN(c3ncnc4c3nc3n4CCCCC3)C2)CC1 (stereo not drawn)	?	?	7.4	?	?
O=C(COc1ccccc1)NNc1nc2c(F)cc(F)cc2s1	.	7.6%	-36.0	.	4.5%
COc1ccc(C(=O)Nc2cc(NC(=O)c3ccco3)ccc2OC)cc1Cl	10.7%[46.1 µM]	.	23.6	-11.0%[46.1 µM]	-12.8%
O=C(CCn1nc(-c2ccc(Cl)cc2)c2ccccc2c1=O)Nc1cccnc1	-2.4%[46.1 µM]	?	-65.5*	?	-14.8%
O=C(O)/C=C/c1ccc([N+](=O)[O-])o1	12.2%[46.1 µM]	0.6%	-35.6	?	-23.2%
CCOC(=O)c1sc2nc(C)nc(SC(C)C(=O)NC3CC3)c2c1C (stereo not drawn)	.	-1.7%	-23.5	.	-11.1%
CC1CCCC=CC2CC(O)CC2C(O)/C=C\C(=O)O1 (stereo not drawn)	.	.	.	0.398µM*	.
Cc1ccc(-c2onc(C)c2C)cc1S(=O)(=O)N1c2ccccc2CC1C (stereo not drawn)	-21.1%[46.1 µM]	.	-38.8	.	?
C=CCSC(=C(C#N)C#N)c1cc2c([nH]1)CCCC2	11.2µM*	12.6µM*	-19.9	?	11.2µM*
CC1c2cc3c(cc2CCN1C(=O)c1cccc(F)c1)OCCCO3 (stereo not drawn)	.	?	?	.	-17.1%
CC(C)NC(=O)c1ccc2c(=O)n(C3CCCC3)c(=S)[nH]c2c1	-10.9%	-8.5%	-26.9	1.2%	3.2%
CCN(CC)S(=O)(=O)c1ccc2oc(Nc3ccc4c(c3)OCCO4)nc2c1	-21.0%	10µM*	38.0	?	-2.7%
COC(=O)c1ccccc1NC(=O)CNC(=O)c1ccc(OC)c(OC)c1	?	?	?	1.0%[46.1 µM]	-0.9%
O=S(=O)(NCc1cccc(C(F)(F)F)c1)NCc1ccccc1F	-11.6%[46.1 µM]	-14.3%	70.4	?	24.9%

Assay outcomes as filed in PubChem.
